This note sets out measurements from PubChem BioAssay (NCATS).

“And” between values parts separate entries of the source, which are not always exact repeats. Equal entries are not always repeated. Results filed as inconclusive are left out. Values without a mark were called inactive. The source made the active and inactive calls. Calls follow the shape of the dose curve; as a rule, active = well fitted cell-killing curve with a large enough effect; inconclusive = small, poorly fitted or top-dose-only effect; inactive = flat fitted curve, though single readings scatter. Where a SMILES comes first, the peptide text is derived from it. [ ]: non-standard residue; d: D form. The star is where a group is joined. Sta = CC(C)C[C@H](N)[C@@H](O)CC(=O)O; Isovaleryl = CC(C)CC(=O)*
% is scaled to controls: 0 for no effect and ±100 for the full control effect.

A short description of the experiment: Cellular viability qHTS for adrenocortical cancer (ACC) cell line SW-13 (AID 1963989). Also: nearly all actives have a fitted effect of over 65% in size.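 As to activity (max response): cells grown in serum-free medium with ITS supplement.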 To be noted: SW-13 ACC cells viability, CellTiter-Glo, 48 h; activity (max response): active compounds read low. The source says:
PI: Naris Nilubol, MD Surgical Oncology Program, National Cancer Institute (NCI) National Institute of Health (NIH), Bethesda, Maryland Adrenocortical cancer (ACC) is a rare malignancy with poor survival outcomes and few treatment options. Currently, mitotane is the only FDA-approved therapy for ACC. Although adjuvant radiation therapy is rarely utilized, it has the potential to improve survival in select cases. Through a quantitative high-throughput drug screen (qHTS), we identified auranofin (AF), a thioredoxin reductase (TXNRD) inhibitor, as a promising candidate drug. This study aims to evaluate whether AF can enhance the efficacy of radiation therapy in the treatment of ACC. Two human ACC cell lines, SW-13 and NCI-H295R, were screened using the National Center for Advancing Translational Sciences (NCATS) Pharmaceutical Collection (NPC) and the Mechanism Interrogation PlatE (MIPE) library (~4,991 compounds). CellTiter-Glo (Cat # G7570, Promega, Madison, WI) was utilized to measure cell viability. Described herein are the results of the corresponding viability assay.
PROTOCOL TABLE (as described by Inglese J, Shamu CE and Guy RK. 2007) SEQUENCE No. (e.g., 1, 2, 3, etc.); […] (e.g., Cells, Incubation, Reagent, etc.); VALUE; DESCRIPTION. 1; Cells; 5 uL; white, solid-bottom, 1536-well tissue-culture treated plates. 2; Time; overnight culture at 37C with 5% CO2. 3; Compounds and control; 23 nL; Kalypsis pin tool (Wako USA) equipped with a 1536-well pin head to transfer to the assay plates. 4; Time; 48 hours; 37C with 5% CO2. 5; Reagent; 4 uL; CellTiter-Glo luminescent substrate mix. 6; Time; 20 min at room temperature. 7; Detection; Luminescence; ViewLux plate reader NOTES (numbers refer to Sequence numbers above) 1. SW13 cells were harvested from a T175 flask and resuspended in ITS-supplemented DMEM serum-free medium at a concentration of 300 000 cells/mL. Then 5 uL of resuspended cells were dispensed into each well of white, solid-bottom, 1536-well tissue-culture-treated plates using a multidrop combi dispenser. The plates were covered with stainless steel gasket lids. 2-3. The plates were cultured overnight at 37C with 5% CO2. Twenty-three nL of compounds (eight selected concentrations from the NPC / MIPE) or positive control (10 mM stock of bortezomib) in DMSO was transferred to each well of the assay plate using a pin tool (Kalypsys, San Diego, CA, USA). The final concentration of the compounds in the 5 uL assay volume ranged from 0.5 nM to 46 uM. 4-6. After 48 hours of incubation at 37C and 5% CO2, 4 uL of CellTilter-Glo luminescent substrate mix (Promega, Madison, WI, USA) was added to each well. Then the plates were incubated for 20 minutes at room temperature. 7. After incubation, luminescence was measured using a ViewLux plate reader (PerkinElmer, Waltham, MA, USA) with a clear filter was used to measure the number of metabolically competent cells. To determine compound activity in the qHTS assay, the titration-response data for each sample was plotted and modeled by a four-parameter logistic fit yielding IC50 and efficacy (maximal response) values. […] REFERENCES: Inglese J, Shamu CE and Guy RK, Reporting data from high throughput screening of small molecule libraries, Nature Chemical Biology, 2007, 3(8): 438-441. doi.org/10.1038/nchembio0807-438.
Consider `O=C(CS)Nc1ccccc1`, for which the activity (max response) was -14.1%.

In the case of `Clc1ccc(C(c2ccccc2Cl)C(Cl)Cl)cc1` (stereo not given), the activity (max response) was -27.3%.

As to `O=C(Oc1ccccc1)c1ccccc1O`, the activity (max response) is 1.95%.

In the case of `CCCCN(CCCC)CCCOC(=O)c1ccc(N)cc1`, the activity (max response) is -3.65%.

As to `C[C@@H](NC(=O)c1ncnc(N)c1Cl)c1ncc(C(=O)Nc2cc(C(F)(F)F)c(Cl)cn2)s1`, the Potency is 20 µM (active).

On to `CC#CCn1c(N2CCC[C@@H](N)C2)nc2c1c(=O)n(Cc1nc(C)c3ccccc3n1)c(=O)n2C`, for which the activity (max response) was 0.332%.

Take `CC(C)CC(=O)N[C@H](C(=O)N[C@H](C(=O)N[C@@H](CC(C)C)[C@@H](O)CC(=O)N[C@@H](C)C(=O)N[C@@H](CC(C)C)[C@@H](O)CC(=O)O)C(C)C)C(C)C` (Isovaleryl-VV[Sta]A[Sta]-OH): the activity (max response) is 4.2% and -6.21%.

As to `COCCCc1sc(-c2ccccc2)nc1C(=O)Nc1ccccc1-c1nc2cc(CN3CCCC3)cnc2s1`, the activity (max response) is -19.6%.

`CN(C)c1ccc(C(=O)NCCCCCCC(=O)NO)cc1`: the Potency was 4.47 µM (active).

For the compound `O=C(Nc1ccc(Cl)cc1)Nc1ccc(Cl)c(Cl)c1`, the Potency is 2.59 µM (active).

In the case of `CC[C@H](C)C(=O)O[C@H]1CCC=C2C=C[C@H](C)[C@H](CC[C@@H]3C[C@@H](O)CC(=O)O3)[C@H]21`, the activity (max response) was -23.7%.

`C=CCOc1cc(Cl)ccc1C(=O)NCCN(CC)CC`: the activity (max response) is -0.164%.

With `Cc1ncc(CSSCc2cnc(C)c(O)c2CO)c(CO)c1O`, the activity (max response) is 9.04%.

In the case of `Cc1nc(-c2cccnc2)sc1C(=O)Nc1ccccc1-c1cn2c(CN3CCOCC3)csc2n1`, the activity (max response) is -5.59%.

Turning to `CN(C)S(=O)(=O)c1ccc2c(c1)C(=Cc1cc3c([nH]1)CCCC3)C(=O)N2`, the activity (max response) is -10.1%.

Regarding `O=C(NCc1ccc(S(=O)(=O)c2cccc(C(F)(F)F)c2)cc1)c1cnc2[nH]ncc2c1`, the Potency is 0.0282 µM (active).

Regarding `[O-][n+]1ccccc1SSc1cccc[n+]1[O-]`, the Potency was 1.59 µM (active).

Regarding `CCOC(=O)C1=C(O)C(=O)N(Cc2ccccc2)C1`, the activity (max response) was 4.18%.

`CCc1cc2c(cc1N1CCC(N3CCOCC3)CC1)C(C)(C)c1[nH]c3cc(C#N)ccc3c1C2=O`: the activity (max response) is -11.5%.

For the compound `C#CCN[C@@H]1CCc2ccccc21`, the activity (max response) is 3.89% and -12.7%.

Consider `CC1(C)CCC(c2ccc(Cl)cc2)=C(CN2CCN(c3ccc(C(=O)NS(=O)(=O)c4ccc(N[C@H](CCN5CCOCC5)CSc5ccccc5)c(S(=O)(=O)C(F)(F)F)c4)cc3)CC2)C1`, for which the activity (max response) was 11.1%.

With `O=C(OC1C[C@H]2CC[C@@H](C1)[N+]21CCCC1)C(O)(c1ccccc1)c1ccccc1` (stereo not given in full), the activity (max response) was -1.15%.

As to `O=C(O)C(S)C(S)C(=O)O` (stereo not given), the activity (max response) was 13.2%.

Take `CN1CCCN=C1COC(=O)C(O)(c1ccccc1)C1CCCCC1` (stereo not given): the activity (max response) was 6.26%.

With `COc1ccc(/C=C/C(=O)Nc2ccccc2C(=O)O)cc1OC`, the activity (max response) was -0.0143%.

For the compound `O=C(/C=C/c1ccc(O)c(O)c1)O[C@@H]1C[C@@](OC(=O)/C=C/c2ccc(O)c(O)c2)(C(=O)O)C[C@@H](O)[C@@H]1O`, the activity (max response) was 4.38%.

For the compound `COc1ccc(S(=O)(=O)N2c3ccc(Cl)cc3[C@@](O)(c3ccccc3Cl)[C@H]2C(=O)N2CCC[C@@H]2C(N)=O)cc1OC`, the activity (max response) is -24.3%.

In the case of `Nc1cc(C(F)(F)F)c(-c2cc(N3CCOCC3)nc(N3CCOCC3)n2)cn1`, the Potency was 2 µM (active).

Consider `CC(C)(O)[C@H]1CC[C@@](C)([C@H]2[C@@H](O)C[C@@]3(C)[C@@H]4C[C@H](O[C@@H]5O[C@H](CO)[C@@H](O)[C@H](O)[C@H]5O)[C@H]5C(C)(C)[C@@H](O[C@@H]6OC[C@@H](O)[C@H](O)[C@H]6O)CC[C@@]56C[C@@]46CC[C@]23C)O1`, for which the activity (max response) is 1.01%.

Regarding `COC1=C(OC)C(=O)C(C/C=C(\C)CC/C=C(\C)CC/C=C(\C)CC/C=C(/C)CC/C=C(\C)CC/C=C(\C)CC/C=C(\C)CC/C=C(\C)CC/C=C(\C)CCC=C(C)C)=C(C)C1=O`, the activity (max response) is 3.03%.

For `COC(=O)N1CCN(Cc2cccc(NC(=O)Nc3ccc(C)nc3)c2F)CC1`, the activity (max response) is -16.4%.

Regarding `NS(=O)(=O)c1cc(-c2nn[nH]n2)c(NCc2cccs2)cc1Cl`, the activity (max response) is 11.4%.

Regarding `NC(=O)c1cccc(N)c1`, the activity (max response) was -2.32%.

In the case of `CN(C)C(=O)C(CCN1CCC(O)(c2ccc(Cl)cc2)CC1)(c1ccccc1)c1ccccc1`, the Potency was 5.17 µM (active).

In the case of `COc1ncnc(NS(=O)(=O)c2ccc(N)cc2)c1OC`, the activity (max response) is -3.79% and 4.29%.

As to `Cc1cccc(CN2CCN(C(c3ccccc3)c3ccc(Cl)cc3)CC2)c1` (stereo not given), the Potency was 3.26 µM (active) and 28.2 µM (active).

As to `O=C(O)CC1CCC(c2ccc(-c3ccc(Nc4ccc(C(F)(F)F)nc4)cn3)cc2)CC1` (stereo not given), the activity (max response) is -23.1%.

Take `O=C(OCC(COC(=O)c1cccnc1)(COC(=O)c1cccnc1)COC(=O)c1cccnc1)c1cccnc1`: the activity (max response) was -1.24%.

Regarding `Nc1ncnc2c1c(-c1cccc(OCc3ccccc3)c1)cn2C1CC(CN2CCC2)C1` (stereo not given), the activity (max response) is 12.1%.

With `NC(=O)c1ccccc1Nc1ccnc(Nc2cccc(O)c2)n1`, the Potency is 17.8 µM (active).
